We go through six molecules from PubChem BioAssay (Tox21).

Assay [1] is described as follows: qHTS assay to identify small molecule antagonists of the constitutive androstane receptor (CAR) signaling pathway - cell viability counter screen (AID 1224837). Further: nearly all actives have a fitted effect of over 45% in size. In a few lines:
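Cells are seeded, rested 4 hr at 37 C/5% CO2, dosed with compound (15-point series) and 50 nM CITCO, incubated a further 23 hr, and then CellTiter-Fluor reagent is added before fluorescence is read. The line is HepG2 with stable hCAR and CYP2B6-2.2kb.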

The target in assay [2] is Nuclear receptor subfamily 1 group I member 3 (Homo sapiens) (UniProt Q14994). The assay can be described thus: qHTS assay to identify small molecule antagonists of the constitutive androstane receptor (CAR) signaling pathway (AID 1224838).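 Further: HepG2 cells stably expressing hCAR with CYP2B6 luciferase reporter stimulated by CITCO; nearly all actives have a fitted effect of over 40% in size.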 In a few lines:
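Luminescence from a CYP2B6-2.2kb promoter reporter in hCAR-expressing HepG2 cells reflects CAR signaling. Cells received compounds at 15 concentrations and 50 nM CITCO (final), then incubated 24 h at 37 C/5% CO2.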
In general terms: In qHTS, concentration-response curves come from the screen itself.

For assay [3] the target is unchanged. The assay can be described thus: qHTS assay to identify small molecule agonists of the constitutive androstane receptor (CAR) signaling pathway (AID 1224839). Further: nearly all actives have a fitted effect of over 15% in size. Further: potency means the concentration at half of the fitted maximal effect.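 On activation: HepG2 cells stably carrying human CAR and a CYP2B6 luciferase reporter.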 In a few lines:
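Double-stable HepG2 cells (hCAR, CYP2B6-2.2kb) seeded 4 h before compound addition. Exposure 24 h with 0.75 uM PK11195 final. Luciferase detected by ONE-Glo.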

Assay [4] is described as follows: qHTS assay to identify small molecule antagonists of the estrogen related receptor signaling pathway with the pleiotropic PPARgamma coactivator (PGC) from Tox21 10K library - cell viability counter screen (AID 1224840; active means well fitted cell-killing curve with a large enough effect in the repeat runs, not every such curve was filed as active; further: nearly all actives have a fitted effect of over 40% in size). Summed up:
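Cell viability is measured by CellTiter-Fluor fluorescence in PGC/ERR cells that receive compounds after a 6-hour attachment period and are then incubated 17.5 hours at 37 C.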

The target of assay [5] is Thyrotropin receptor (Homo sapiens) (UniProt P16473). Nature of the assay: qHTS assay to identify small molecule agonists of the thyroid stimulating hormone receptor (TSHR) signaling pathway (AID 1224843; calls by dose curve; further: nearly all actives have a fitted effect of over 45% in size). In a few lines:
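HEK293/TSHR, 800 cells/well; cpd 30 min RT; add cAMP-d2 + anti-cAMP-cryptate, 1 h RT; fluorescence read on plate reader. 15-pt titration, n=3.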

Assay [6] in a line: qHTS assay to identify small molecule agonists of the hypoxia (HIF-1) signaling pathway - cell viability counter screen (AID 1224844; calls by dose curve; further: nearly all actives have a fitted effect of over 50% in size). In a few lines: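 Viability counter screen: HRE-bla ME-180 cells plated 5 hrs before compound addition, treated 17 hrs at 37C and 5% CO2, then CellTiter-Glo added after the FRET reporter read; luminescence after 30 min.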
A short description of assay [7]: qHTS assay to identify small molecule agonists of H2AX (AID 1224845; active means well fitted activation curve with a large enough effect in the signal ratio in the repeat runs, not every such curve was filed as active; the % refers to the signal ratio; further: potency means the concentration at half of the fitted maximal effect). Summed up: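 Wild-type CHO-K1 cells, plated overnight, exposed 3hr at 37C to 15 concentrations (0.76% DMSO final). Lysed, then HTRF anti-pH2AX (S139) cryptate and anti-H2AX-d2 antibodies, 24 hr room temperature; 665/620 nm emission read.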
The nature of assay [8]: qHTS assay to identify small molecule agonists of the hypoxia (HIF-1) signaling pathway (AID 1224846; active means well fitted activation curve with a large enough effect in the signal ratio in the repeat runs, not every such curve was filed as active; the % refers to the signal ratio). In a few lines: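 Agonist mode reporter screen. ME-180 cells stably expressing bla under HRE control received test compounds in DMSO for 17 hrs (37C, 5% CO2), and beta-lactamase activity was then detected with the CCF4-AM FRET substrate.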
A short description of assay [9]: qHTS assay to identify small molecule agonists of H2AX - cell viability counter screen (AID 1224847; calls by dose curve; further: top concentration of the series differs between compounds; nearly all actives have a fitted effect of over 30% in size). Summed up: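 Quantitative HTS viability measurement: CHO-K1 wild-type cells in serum (10% FBS) medium, short 3 hr drug exposure at 37C with 0.76% DMSO, CellTiter-Glo luminescent detection.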
Assay [10] in a line: qHTS RealTime-Glo MT Cell Viability Assay in HepG2 cells - 24 hour (AID 1224867). Further: nearly all actives have a fitted effect of over 50% in size. Summed up:
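Real-time, nonlytic viability: 600 HepG2 cells/well mixed with NanoLuc enzyme plus prosubstrate; 5 h settle, compound (DMSO) added by pintool; luminescence monitored over 40 h at 37 C.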

A short description of assay [11]: qHTS RealTime-Glo MT Cell Viability Assay in HEK293 cells - 32 hour (AID 1224868). Further: nearly all actives have a fitted effect of over 50% in size. Further: potency means the concentration at half of the fitted maximal effect. In a few lines: (§1)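 Cells + reagent dispensed (600 cells/well, HEK293) → 5 h at 37 C/5% CO2 → 23 nL compound in DMSO pinned → 40 h at 37 C → luminescence read at 0, 8, 16, 24, 32, 40 h.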
Assay [12] can be described thus: qHTS RealTime-Glo MT Cell Viability Assay in HepG2 cells - 40 hour (AID 1224870). Further: nearly all actives have a fitted effect of over 50% in size. Further: potency means the concentration at half of the fitted maximal effect. Summed up:
(§2)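 HepG2 cells (600/well) mixed with RealTime-Glo MT reagent, settled 5 h at 37 C/5% CO2 before compound addition. Nonlytic NanoLuc luminescence from viable-cell prosubstrate reduction read repeatedly during 40 h treatment at 37 C.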

A short description of assay [13]: A CellTox Green Cytotoxicity Assay to monitor cytotoxicity in HEK293 cells - 40 hour (AID 1224871). Further: nearly all actives have a fitted effect of over 45% in size. Further: potency means the concentration at half of the fitted maximal effect. Summed up:
(§3)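 Dead-cell fluorescence measured kinetically: asymmetric cyanine dye, HEK293, 600 cells/well, 5 h settle, 23 nL cpd/DMSO, 37 C, reads 0–40 h every 8 h.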

A short description of assay [14]: qHTS RealTime-Glo MT Cell Viability Assay in HEK293 cells - 16 hour (AID 1224872). Further: nearly all actives have a fitted effect of over 50% in size. Further: potency means the concentration at half of the fitted maximal effect. In a few lines:
as §1

The nature of assay [15]: qHTS RealTime-Glo MT Cell Viability Assay in HepG2 cells - 8 hour (AID 1224873). Further: nearly all actives have a fitted effect of over 55% in size. In a few lines:
as §2

The nature of assay [16]: A CellTox Green Cytotoxicity Assay to monitor cytotoxicity in HEK293 cells - 0 hour (AID 1224869). Further: nearly all actives have a fitted effect of over 50% in size. Summed up:
as §3

Assay [17] in a line: qHTS assay to identify small molecule antagonists of the estrogen related receptor signaling pathway with the pleiotropic PPARgamma coactivator (PGC) from Tox21 10K library (AID 1224841; call rule not given here; further: potency means the concentration at half of the fitted maximal effect). Summed up: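 Cells stably carrying the PGC/ERR reporter, seeded at 2,000 per well, received pin-transferred compounds 6 h post-plating. Exposure lasted 18 h at 37 C. Signal: One-Glo luminescence.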

The nature of assay [18]: qHTS assay to identify small molecule agonists of the estrogen related receptor signaling pathway with the pleiotropic PPARgamma coactivator (PGC) from Tox21 10K library (AID 1224842). Further: nearly all actives have a fitted effect of over 15% in size. Further: potency means the concentration at half of the fitted maximal effect. In a few lines:
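PGC/ERR reporter cell line, 2,000 cells per well, incubated 6 h at 37 C before 23 nL compound in DMSO was added. After 18 h at 37 C, One-Glo luminescence read following 30 min at room temperature.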

Assay [19] can be described thus: qHTS assay to identify small molecule antagonists of the estrogen related receptor (ERR) signaling pathway from Tox21 library (AID 1224848). Further: nearly all actives have a fitted effect of over 50% in size. Further: potency means the concentration at half of the fitted maximal effect. Summed up: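 Compounds dissolved in DMSO are pin-transferred onto ERR reporter cells (2,000 per well) that have settled for 6 h at 37 C. Plates then incubate 18 h at 37 C before ONE-Glo luciferase reagent and a luminescence read 30 min later.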

The nature of assay [20]: qHTS assay to identify small molecule agonists of the estrogen related receptor (ERR) signaling pathway from Tox21 library (AID 1224849; calls by dose curve; further: nearly all actives have a fitted effect of over 15% in size). The conditions noted are these: ERR reporter cell line, ONE-Glo luciferase, 18 h. Summed up: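 Quantitative HTS in agonist format: NTP ERR cell line, compounds transferred in DMSO after 6 h plating, 18 h incubation at 37 C, ONE-Glo luminescence endpoint.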

Values joined by “and” are separate entries in the source; they are usually repeats but may differ in a detail not shown here. Identical values can stand only once. Results filed as inconclusive are left out. Some structures have more than one record in an assay (separate samples or runs), and their calls can disagree. Active and inactive are the calls of the source. Unless noted, the call rests on the fitted dose curve; in most records, active means well fitted curve in the direction sought with a large enough effect in the repeat runs; inconclusive means weak or mixed curves; inactive means no such curve, though single readings can be large; an effect the other way counts as inactive or inconclusive.
On the % scale 0 is the no-effect control and ±100 the full control effect.

Chain of Nuclear receptor subfamily 1 group I member 3 (Homo sapiens) (Q14994 whole entry, looked up): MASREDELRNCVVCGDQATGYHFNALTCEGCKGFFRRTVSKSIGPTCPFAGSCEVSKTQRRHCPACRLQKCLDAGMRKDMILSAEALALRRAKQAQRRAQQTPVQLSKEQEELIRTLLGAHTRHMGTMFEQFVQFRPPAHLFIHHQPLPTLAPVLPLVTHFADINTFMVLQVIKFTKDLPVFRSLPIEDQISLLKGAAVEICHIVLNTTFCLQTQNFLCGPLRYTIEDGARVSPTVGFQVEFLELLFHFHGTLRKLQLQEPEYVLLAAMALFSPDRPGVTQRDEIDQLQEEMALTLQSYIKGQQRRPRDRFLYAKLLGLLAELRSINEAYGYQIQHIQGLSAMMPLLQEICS
Chain of Thyrotropin receptor (Homo sapiens) (P16473 whole entry, looked up): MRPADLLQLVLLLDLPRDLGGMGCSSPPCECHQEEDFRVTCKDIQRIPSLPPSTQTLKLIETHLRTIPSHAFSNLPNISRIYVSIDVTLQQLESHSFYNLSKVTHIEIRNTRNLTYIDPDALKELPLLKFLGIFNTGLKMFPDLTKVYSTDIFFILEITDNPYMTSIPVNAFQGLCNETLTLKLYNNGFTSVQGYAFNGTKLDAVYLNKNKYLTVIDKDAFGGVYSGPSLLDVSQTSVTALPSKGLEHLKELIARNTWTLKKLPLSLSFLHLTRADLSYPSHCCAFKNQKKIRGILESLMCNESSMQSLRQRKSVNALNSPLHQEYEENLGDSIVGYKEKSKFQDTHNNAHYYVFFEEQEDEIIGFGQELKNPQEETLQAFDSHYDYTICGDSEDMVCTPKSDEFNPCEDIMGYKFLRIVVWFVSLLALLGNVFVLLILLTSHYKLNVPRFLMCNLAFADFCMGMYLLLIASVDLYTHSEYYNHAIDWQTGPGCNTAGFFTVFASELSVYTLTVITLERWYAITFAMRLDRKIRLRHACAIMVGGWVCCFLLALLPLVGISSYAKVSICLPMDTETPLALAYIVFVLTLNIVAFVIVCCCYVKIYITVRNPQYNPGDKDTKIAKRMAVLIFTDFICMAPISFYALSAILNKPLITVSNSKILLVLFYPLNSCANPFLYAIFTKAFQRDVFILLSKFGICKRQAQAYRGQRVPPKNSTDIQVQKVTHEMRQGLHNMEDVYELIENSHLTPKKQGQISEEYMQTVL

As to `CCC(=O)C(CC(C)N(C)C)(c1ccccc1)c1ccccc1` (configuration not stated), the Potency result in [1], in [2], in assay [3], in [4], in assay [5] and in [6] was “inactive” in each case. For the same molecule, the Potency entry in assay [7], in assay [9], in assay [10], in assay [12], in assay [13] and in [14] was “inactive” throughout. In addition, the Potency entry in assay [15] was “inactive”. Also, the result in assay [8] was inactive. In addition, the Potency in [11] is 24.4 µM (active).

For `CCC[N+]1(C)CCCCC1`, the Potency result in assay [1], in assay [4], in [5], in assay [6], in assay [7] and in [9] was “inactive” throughout. Moreover, the Potency entry in [10], in [11], in assay [16], in [13], in assay [14] and in assay [15] was “inactive” throughout. In assay [8], the result was inactive. Further, the Potency entry in [12] was “inactive and 24.6 µM (active)”.

As for `C[C@]12CCC(=O)C=C1CC[C@@H]1[C@@H]2CC[C@]2(C)C(=O)CC[C@@H]12`, the Potency result in [1], in [2], in assay [3], in assay [4], in [18] and in assay [5] was “inactive” in each case. The Potency entry in assay [6], in [9], in [10], in [16], in assay [12] and in assay [15] was “inactive” in each case. The Potency in [17] was 67.4 µM (active) and inactive; in assay [7], 88.3 µM (active); in assay [19], 42.5 µM (active) and 54.5 µM (active); in assay [11] it was 27.1 µM (active) and inactive; in assay [13] it was 48.2 µM (active) and inactive; in assay [14], 24.1 µM (active) and inactive. In addition, the activity change, positive = activation in assay [20] (at 42.5 µM (top of the series)) is -23.4% (inactive); in [20] (at 92.4 µM (top of the series)) it was -46.4% (inactive) and -41% (inactive).

As to `O=C(O)CCl`, the Potency entry in assay [1], in assay [4], in assay [17], in assay [18], in [5] and in assay [6] was “inactive” in each case. In addition, the Potency entry in assay [7], in assay [9], in assay [19], in [10], in [11] and in [16] was “inactive” in each case. In addition, the Potency entry in assay [12], in [13], in assay [14] and in [15] was “inactive” throughout. In addition, the result in assay [8] was inactive. Besides, the activity change, positive = activation in [20] (at 92.4 µM (top of the series)) is 5.04% (inactive) and -0.191% (inactive) and -5.49% (inactive).

With `OCCOc1ccccc1`, the Potency entry in assay [1], in assay [2], in assay [3], in [4], in assay [17] and in assay [18] was “inactive” throughout. The Potency entry in assay [5], in assay [6], in assay [7], in assay [9], in assay [19] and in assay [10] was “inactive” in each case. Besides, the Potency entry in [11], in assay [12], in [13], in [14] and in assay [15] was “inactive” in each case. Moreover, the call in [8] was inactive. The activity change, positive = activation is 7.59% (inactive) in assay [20] (at 42.5 µM (top of the series)); -33.2% (inactive) and 4.84% (inactive) in [20] (at 92.4 µM (top of the series)).

For `CCOP(=S)(OCC)Oc1ccc2c(C)c(Cl)c(=O)oc2c1`, the Potency result in assay [1], in [2], in [4], in [17], in assay [5] and in assay [6] was “inactive” each time. Also, the Potency result in assay [7], in [9], in assay [19], in assay [10], in assay [12] and in assay [13] was “inactive” throughout. In addition, the Potency entry in assay [15] was “inactive”. Also, the Potency was 31 µM (active) and 27.3 µM (active) and 29.8 µM (active) in assay [3]; “inactive and 11.9 µM (active)” in [18]; 12.4 µM (active) and 43.6 µM (active) and inactive in [11]; 14 µM (active) and 43.6 µM (active) and inactive in assay [14]. Also, the outcome in assay [8] was inactive. Also, the activity change, positive = activation in [20] (at 42.5 µM (top of the series)) was 25.6% (active); in assay [20] (at 92.4 µM (top of the series)), -10.9% (inactive) and -28.3% (inactive).
